Test results taken from PubChem BioAssay AID1159580 (chemical genetic matrix, 2015).
The campaign covered roughly 5,500 compounds. About 2,000 (36%) were called active. Roughly 18% stayed inconclusive and do not appear here. No stated cut-off is given here; in the data, active means normalized growth mostly below about 0.91 (no sharp cut-off); inconclusive means no clear call, values can overlap the other calls; inactive means mostly above about 0.92. This is one part of the list.

Assay: chemical genetic growth profiling, strain panel (AID 1159580);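 further: tested at 20 µM; growth read once vehicle control cultures reached saturation at 30 °C; 1 = growth at the plate median or of vehicle wells; lower values mean less growth of the strain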
Conditions: S. cerevisiae deletion strains, growth OD

Measured: normalized growth

O=C(/C=C/Sc1nc2ccccc2s1)c1ccc(Cl)cc1
inactive: locus YAR019C, strain CDC15, active compounds read low 0.977 | locus YBL105C, strain PKC1, active compounds read low 0.972 | locus YBR135W, strain CKS1, active compounds read low 0.983 | locus YBR136W, strain MEC1, active compounds read low 0.986 | locus YBR160W, strain CDC28, active compounds read low 0.983 | locus YDL017W, strain CDC7, active compounds read low 0.983 | locus YDL028C, strain MPS1, active compounds read low 0.987 | locus YDL101C, strain DUN1, active compounds read low 0.975 | locus YDL108W, strain KIN28, active compounds read low 0.985 | locus YDL132W, strain cdc53, active compounds read low 0.983 | locus YDL214C, strain PRR2, active compounds read low 0.894 | locus YDR052C, strain DBF4, active compounds read low 0.99 | locus YDR054C, strain cdc34, active compounds read low 0.969 | locus YDR226W, strain ADK1, active compounds read low 0.981 | locus YDR477W, strain SNF1, active compounds read low 0.926 | locus YER123W, strain YCK3, active compounds read low 0.872 | locus YER133W, strain GLC7, active compounds read low 0.911 | locus YFL009W, strain cdc4, active compounds read low 0.98 | locus YFL029C, strain CAK1, active compounds read low 0.977 | locus YFR003C, strain YPI1, active compounds read low 0.981 | locus YFR019W, strain FAB1, active compounds read low 0.932 | locus YFR028C, strain CDC14, active compounds read low 0.986 | locus YGR040W, strain KSS1, active compounds read low 0.941 | locus YGR052W, strain FMP48, active compounds read low 0.92 | locus YGR092W, strain DBF2, active compounds read low 0.925 | locus YHR079C, strain IRE1, active compounds read low 0.78 | locus YHR082C, strain KSP1, active compounds read low 0.932 | locus YHR205W, strain SCH9, active compounds read low 0.743 | locus YIL147C, strain SLN1, active compounds read low 0.99 | locus YJL095W, strain BCK1, active compounds read low 0.854 | locus YJL128C, strain PBS2, active compounds read low 0.954 | locus YJL157C, strain FAR1, active compounds read low 0.896 | locus YJR016C, strain ILV3, active compounds read low 0.985 | locus YJR066W, strain TOR1 (second series), active compounds read low 0.808 | locus YJR066W, strain TOR1, active compounds read low 0.893 | locus YKL048C, strain ELM1, active compounds read low 0.958 | locus YKL067W, strain YNK1, active compounds read low 0.909 | locus YKL101W, strain HSL1, active compounds read low 0.927 | locus YKL193C, strain SDS22, active compounds read low 0.986 | locus YKL203C, strain TOR2, active compounds read low 0.975 | locus YLR133W, strain CKI1, active compounds read low 0.905 | locus YLR403W, strain SFP1, active compounds read low 0.901 | locus YML070W, strain DAK1, active compounds read low 0.877 | locus YMR001C, strain CDC5, active compounds read low 0.978 | locus YMR205C, strain PFK2 (second series), active compounds read low 0.936 | locus YMR277W, strain FCP1, active compounds read low 0.988 | locus YNL006W, strain LST8, active compounds read low 0.979 | locus YNL020C, strain ARK1, active compounds read low 0.911 | locus YNL161W, strain CBK1, active compounds read low 0.962 | locus YNL183C, strain NPR1, active compounds read low 0.923 | locus YNL207W, strain RIO2, active compounds read low 0.988 | locus YNL222W, strain SSU72, active compounds read low 0.981 | locus YNL307C, strain MCK1 (second series), active compounds read low 0.92 | locus YOL078W, strain AVO1, active compounds read low 0.981 | locus YOL136C, strain PFK27, active compounds read low 0.83 | locus YOR061W, strain CKA2, active compounds read low 0.953 | locus YOR119C, strain RIO1, active compounds read low 0.996 | locus YOR231W, strain MKK1, active compounds read low 0.811 | locus YOR329C, strain SCD5, active compounds read low 0.972 | locus YPL031C, strain PHO85, active compounds read low 0.912 | locus YPL153C, strain RAD53, active compounds read low 0.942 | locus YPL204W, strain HRR25, active compounds read low 0.882 | locus YPL209C, strain IPL1, active compounds read low 0.979 | locus YPR025C, strain CCL1, active compounds read low 0.972 | locus YPR106W, strain ISR1, active compounds read low 0.985 | locus YPR111W, strain DBF20, active compounds read low 0.979 | strain NNK1, active compounds read low 0.981 | strain TSCII, active compounds read low 0.983
active: locus YHR030C, strain SLT2, active compounds read low 0.697 | locus YLR113W, strain HOG1, active compounds read low 0.593 | locus YPL256C, strain CLN2, active compounds read low 0.72
